# Measurements from article PMC5540273 (PLoS ONE, 2017).
# Where “and” joins values, the source holds several entries; their conditions need not be identical. Equal entries are not always repeated. Where two headings read alike, the source gives them in different places.
# Assays:
# PAK4 = details: concentration: 1 μM, replicates: in singlicate; n = 1
# PAK6 = details: concentration: 1 μM, replicates: in singlicate, n = 1
# PAK7 = details: concentration: 1 μM, replicates: in singlicate, n = 1
# PCTK1 = tested on: T1, PCTK1; details: concentration: 1 μM, replicates: in singlicate, n = 1
# T1 construct: gene CDK16
# PCTK2 = tested on: T2, PCTK2; details: concentration: 1 μM, replicates: in singlicate, n = 1
# T2 construct: gene CDK17
# PCTK3 = tested on: T3, PCTK3; details: concentration: 1 μM, replicates: in singlicate; n = 1
# T3 construct: gene CDK18
# PDGFRA = details: concentration: 1 μM, replicates: in singlicate; n = 1
# PDGFRB = details: concentration: 1 μM, replicates: in singlicate, n = 1
# PDPK1 = details: concentration: 1 μM, replicates: in singlicate; n = 1
# PFTAIRE2 = details: concentration: 1 μM, replicates: in singlicate, n = 1
# PFTK1 = tested on: T4, PFTK1; details: concentration: 1 μM, replicates: in singlicate, n = 1
# T4 construct: gene CDK14
# PHKG1 = details: concentration: 1 μM, replicates: in singlicate; n = 1
# PHKG2 = details: concentration: 1 μM, replicates: in singlicate, n = 1
# PIK3C2B = details: concentration: 1 μM, replicates: in singlicate; n = 1
# PIK3C2G = details: concentration: 1 μM, replicates: in singlicate, n = 1
# PIK3CA = details: concentration: 1 μM, replicates: in singlicate; n = 1
# PIK3CB = details: concentration: 1 μM, replicates: in singlicate; n = 1
# PIK3CD = details: concentration: 1 μM, replicates: in singlicate, n = 1
# PIK3CG = details: concentration: 1 μM, replicates: in singlicate; n = 1
# PIK4CB = tested on: T5, PIK4CB; details: concentration: 1 μM, replicates: in singlicate, n = 1
# T5 construct: gene PI4KB
# 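Also: KINOMEscan kinase panel screen.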
structure (smiles),measurement,setting,value
CCCCCc1nc2c(N)ncnc2n1CCCCC [SKF-97255],%Inh,PAK4,6%
same,%Inh,PAK6,0%
same,%Inh,PAK7,0%
same,%Inh,PCTK1,0%
same,%Inh,PCTK2,0%
same,%Inh,PCTK3,0%
same,%Inh,PDGFRA,0%
same,%Inh,PDGFRB,73%
same,%Inh,PDPK1,0%
same,%Inh,PFTAIRE2,0%
same,%Inh,PFTK1,2%
same,%Inh,PHKG1,9%
same,%Inh,PHKG2,0%
same,%Inh,PIK3C2B,0%
same,%Inh,PIK3C2G,0%
same,%Inh,PIK3CA,14%
same,%Inh,PIK3CB,0%
same,%Inh,PIK3CD,0%
same,%Inh,PIK3CG,15%
same,%Inh,PIK4CB,1%
COc1ccc(Nc2nccc(N3CCC(NC(=O)Nc4cc(C)ccc4C)C3)n2)cc1 (centres unmarked) [GSK1379741],%Inh,PAK4,0%
same,%Inh,PAK6,0%
same,%Inh,PAK7,0%
same,%Inh,PCTK1,3%
same,%Inh,PCTK2,9%
same,%Inh,PCTK3,6%
same,%Inh,PDGFRA,0%
same,%Inh,PDGFRB,2%
same,%Inh,PDPK1,0%
same,%Inh,PFTAIRE2,13%
same,%Inh,PFTK1,2%
same,%Inh,PHKG1,0%
same,%Inh,PHKG2,0%
same,%Inh,PIK3C2B,0%
same,%Inh,PIK3C2G,0%
same,%Inh,PIK3CA,0%
same,%Inh,PIK3CB,0%
same,%Inh,PIK3CD,0%
same,%Inh,PIK3CG,0%
same,%Inh,PIK4CB,23%
NS(=O)(=O)c1cccc(-c2ccc3nccc(-c4cccc(S(N)(=O)=O)c4)c3c2)c1 [GW867253],%Inh,PAK4,0%
same,%Inh,PAK6,0%
same,%Inh,PAK7,6%
same,%Inh,PCTK1,0%
same,%Inh,PCTK2,0%
same,%Inh,PCTK3,0%
same,%Inh,PDGFRA,0%
same,%Inh,PDGFRB,1%
same,%Inh,PDPK1,0%
same,%Inh,PFTAIRE2,19%
same,%Inh,PFTK1,0%
same,%Inh,PHKG1,0%
same,%Inh,PHKG2,5%
same,%Inh,PIK3C2B,58%
same,%Inh,PIK3C2G,52%
same,%Inh,PIK3CA,38%
same,%Inh,PIK3CB,24%
same,%Inh,PIK3CD,39%
same,%Inh,PIK3CG,88%
same,%Inh,PIK4CB,99.1%
[2H]C([2H])(c1cccc(C(F)(F)F)c1C)n1ccn2c(=O)nc(N3CCOCC3)cc12 [GSK2336394],%Inh,PAK4,0%
same,%Inh,PAK6,0%
same,%Inh,PAK7,0%
same,%Inh,PCTK1,4%
same,%Inh,PCTK2,0%
same,%Inh,PCTK3,11%
same,%Inh,PDGFRA,0%
same,%Inh,PDGFRB,15%
same,%Inh,PDPK1,0%
same,%Inh,PFTAIRE2,0%
same,%Inh,PFTK1,12%
same,%Inh,PHKG1,0%
same,%Inh,PHKG2,0%
same,%Inh,PIK3C2B,0%
same,%Inh,PIK3C2G,0%
same,%Inh,PIK3CA,0%
same,%Inh,PIK3CB,97.5%
same,%Inh,PIK3CD,38%
same,%Inh,PIK3CG,0%
same,%Inh,PIK4CB,0%
O=c1cc(N2CCOCC2)nc2n(Cc3cccc(C(F)(F)F)c3)ccn12 [GSK2297543],%Inh,PAK4,0%
same,%Inh,PAK6,0%
same,%Inh,PAK7,0%
same,%Inh,PCTK1,6%
same,%Inh,PCTK2,0%
same,%Inh,PCTK3,1%
same,%Inh,PDGFRA,11%
same,%Inh,PDGFRB,22%
same,%Inh,PDPK1,0%
same,%Inh,PFTAIRE2,17%
same,%Inh,PFTK1,12%
same,%Inh,PHKG1,0%
same,%Inh,PHKG2,4%
same,%Inh,PIK3C2B,0%
same,%Inh,PIK3C2G,0%
same,%Inh,PIK3CA,0%
same,%Inh,PIK3CB,96.5%
same,%Inh,PIK3CD,28%
same,%Inh,PIK3CG,8%
same,%Inh,PIK4CB,0%
COc1cc2c(cc1OCCN1CCN(C)CC1)ncc1c3ccc(C#N)cc3[nH]c21,%Inh,PAK4,7%
same,%Inh,PAK6,18%
same,%Inh,PAK7,4%
same,%Inh,PCTK1,0%
same,%Inh,PCTK2,12%
same,%Inh,PCTK3,4%
same,%Inh,PDGFRA,97.7%
same,%Inh,PDGFRB,94.7%
same,%Inh,PDPK1,0%
same,%Inh,PFTAIRE2,58%
same,%Inh,PFTK1,18%
same,%Inh,PHKG1,98.2%
same,%Inh,PHKG2,99.8%
same,%Inh,PIK3C2B,0%
same,%Inh,PIK3C2G,25%
same,%Inh,PIK3CA,0%
same,%Inh,PIK3CB,0%
same,%Inh,PIK3CD,0%
same,%Inh,PIK3CG,0%
same,%Inh,PIK4CB,0%
CC(C)(CN)c1nc(-c2ccc(Cl)c(O)c2)c(-c2ccncc2)[nH]1.O=C(O)C(F)(F)F [SB-477794],%Inh,PAK4,0%
same,%Inh,PAK6; 1 µM,10% and 0%
same,%Inh,PAK7; 1 µM,21% and 25%
same,%Inh,PCTK1; 1 µM,4% and 0%
same,%Inh,PCTK2; 1 µM,99.7% and 0%
same,%Inh,PCTK3,0%
same,%Inh,PDGFRA,59%
same,%Inh,PDGFRB; 1 µM,99.5% and 98.1%
same,%Inh,PDPK1,0%
same,%Inh,PFTAIRE2; 1 µM,14% and 7%
same,%Inh,PFTK1; 1 µM,6% and 3%
same,%Inh,PHKG1,0%
same,%Inh,PHKG2; 1 µM,12% and 0%
same,%Inh,PIK3C2B,0%
same,%Inh,PIK3C2G; 1 µM,0% and 5%
same,%Inh,PIK3CA,0%
same,%Inh,PIK3CB,0%
same,%Inh,PIK3CD; 1 µM,20% and 5%
same,%Inh,PIK3CG,0%
same,%Inh,PIK4CB; 1 µM,25% and 0%
CCn1cnc2c(N)ncnc21 [GW345098],%Inh,PAK4,6%
same,%Inh,PAK6,13%
same,%Inh,PAK7,11%
same,%Inh,PCTK1,0%
same,%Inh,PCTK2,0%
same,%Inh,PCTK3,0%
same,%Inh,PDGFRA,0%
same,%Inh,PDGFRB,24%
same,%Inh,PDPK1,11%
same,%Inh,PFTAIRE2,3%
same,%Inh,PFTK1,2%
same,%Inh,PHKG1,4%
same,%Inh,PHKG2,13%
same,%Inh,PIK3C2B,27%
same,%Inh,PIK3C2G,31%
same,%Inh,PIK3CA,29%
same,%Inh,PIK3CB,0%
same,%Inh,PIK3CD,0%
same,%Inh,PIK3CG,21%
same,%Inh,PIK4CB,1%
c1ccc(-c2cc(-c3c[nH]nc3-c3ccccn3)ccn2)cc1 [GW576604],%Inh,PAK4,0%
same,%Inh,PAK6,0%
same,%Inh,PAK7,0%
same,%Inh,PCTK1,0%
same,%Inh,PCTK2,0%
same,%Inh,PCTK3,36%
same,%Inh,PDGFRA,0%
same,%Inh,PDGFRB,17%
same,%Inh,PDPK1,0%
same,%Inh,PFTAIRE2,16%
same,%Inh,PFTK1,39%
same,%Inh,PHKG1,0%
same,%Inh,PHKG2,0%
same,%Inh,PIK3C2B,0%
same,%Inh,PIK3C2G,0%
same,%Inh,PIK3CA,0%
same,%Inh,PIK3CB,0%
same,%Inh,PIK3CD,0%
same,%Inh,PIK3CG,0%
same,%Inh,PIK4CB,0%
O=C(NCCNc1ccnc(Nc2ccc(F)cc2)n1)Nc1ccccc1F [GSK1379880],%Inh,PAK4,0%
same,%Inh,PAK6,0%
same,%Inh,PAK7,0%
same,%Inh,PCTK1,0%
same,%Inh,PCTK2,16%
same,%Inh,PCTK3,14%
same,%Inh,PDGFRA,0%
same,%Inh,PDGFRB,70%
same,%Inh,PDPK1,7%
same,%Inh,PFTAIRE2,21%
same,%Inh,PFTK1,13%
same,%Inh,PHKG1,0%
same,%Inh,PHKG2,0%
same,%Inh,PIK3C2B,0%
same,%Inh,PIK3C2G,62%
same,%Inh,PIK3CA,0%
same,%Inh,PIK3CB,0%
same,%Inh,PIK3CD,21%
same,%Inh,PIK3CG,0%
same,%Inh,PIK4CB,13%
